SW480 rereplic – DNA re-replication induction in SW480 cells; SW480 DNA re-replication, Hoechst DNA content imaging, 48 h; Potency, µM (titrated, usually from 46.1 µM), hits mostly activators; hit rate 1.8% among 340,000; AID 624297; also: nearly all actives have a fitted effect of over 55% in size
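Image-based DNA-content assay: after two days of treatment, nuclei were labelled with the DNA dye Hoechst and imaged, and hits were compounds raising the count of nuclei showing high fluorescence intensity.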
A-T KAP1 phos – potential ataxia-telangiectasia treatment. hit rate 0.19% among 320,000. Potency, µM (highest dose often 57.5 µM), usual class: activators. F2112 A-T fibroblasts, KAP-1 phosphorylation AlphaLISA; neocarzinostatin DNA damage 30 min before lysis; also: nearly all actives have a fitted effect of over 45% in size
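ATM-like activity read as KAP-1 phosphorylation via AlphaLISA donor/acceptor antibody pairs after lysis and 6 hr at 25C. Cells were ATM-null patient fibroblasts (F2112, hTERT), dosed 60 min, then exposed to the DSB inducer NCS for 30 min.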
MCF10A rereplic – DNA re-replication induction in MCF 10a cells | MCF 10A DNA re-replication, Hoechst nuclear intensity, 48 h | Potency, µM (series often up to 46.1 µM), usual class: activators | hit rate 2.9% among 350,000 | AID 624296; also: nearly all actives have a fitted effect of over 50% in size
Mito fusion yeast – blocks mitochondrial division or promotes mitochondrial fusion; S. cerevisiae fusion-defective mutant growth rescue, CellTiterGlo 48 h; Potency, µM (doses to about 46.1 µM), actives largely listed as activators; hit rate 0.23% among 320,000; AID 485298; also: nearly all actives have a fitted effect of over 45% in size
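Read-out: ATP-based luminescence (CellTiterGlo, 10 min ambient) reporting growth of fusion-defective ts yeast after 48 hours at 37C on glycerol/ethanol YPEG medium in the presence of compound.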
Integrin act MD – activators of alpha7 integrin expression for muscular dystrophy; alpha7betagal myoblasts, beta-gal FDG fluorescence, 48 h; Potency, µM (highest dose often 38.3 µM), most hits filed as activators; hit rate 0.064% among 350,000; AID 624291; also: nearly all actives have a fitted effect of over 60% in size
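Alpha7betagal+/- myoblasts (passage 13) were plated 16-24 hr, then exposed to compounds (1:260 dilution of DMSO stock) for 48 hours at 37C. After MPER lysis, β-galactosidase reporter activity was read as FDG fluorescence (ex 480/em 540) after 30 minutes.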
Each line names hits and unclear results; the compound was inactive in the other large screens. In the library only some 4.2% were active in any assay of this set; here they are far more common. Calls follow the shape of the dose curve; as a rule, active = well fitted activation curve with a large enough effect; inconclusive = small, poorly fitted or top-dose-only effect; inactive = no such curve, though single readings can be large or run the other way.

O=C(CCN1C(=O)/C(=C/c2ccccc2F)SC1=S)N[C@@H](CO)Cc1ccccc1	SW480 rereplic 22µM, MCF10A rereplic inconclusive
COc1ccc(/C=C/C(=O)c2ccccc2O)cc1	SW480 rereplic 0.1µM
O=Cc1ccc(OC2OCCOC2Oc2ccc(C=O)cc2)cc1 (stereo not given)	none
O=C(/C(=C/c1ccc(Cl)cc1)c1nc2ccccc2[nH]1)c1cccs1	SW480 rereplic inconclusive, A-T KAP1 phos 3.55µM, MCF10A rereplic 5.17µM, Integrin act MD inconclusive
Cc1ccc(-c2nnn3c2nc(Cl)c2ccccc23)cc1	SW480 rereplic inconclusive, MCF10A rereplic 4.1µM
COc1ccc(NC(=O)CN(Cc2ccccc2)S(C)(=O)=O)c(OC)c1	none
O=C1NC[C@@H](c2ccccc2)OC(=O)[C@@H](Cc2ccc(F)cc2)CC/C=C/C[C@H]1CC(=O)N(CCO)Cc1ccccc1	SW480 rereplic 4.6µM, MCF10A rereplic inconclusive (no result: Mito fusion yeast)
c1ccc(Nc2ccccc2Nc2ccccn2)nc1	none
COC(=O)Cc1cn(-c2ncc(C(F)(F)F)cc2Cl)c2ccccc12	none (no result: A-T KAP1 phos)
Cc1nnc(C)c2c(C)n(-c3ccccc3N)c(C)c12	SW480 rereplic 21µM
C=CCn1c(CCC(=O)O)ccc1-c1ccc(OC)cc1	none
O=C(N/N=C/c1cccc(C(F)(F)F)c1)C1CCN(c2ncc(C(F)(F)F)cc2Cl)CC1	none
COc1ccc2c(c1)C1=NN(/C(C)=C/C(C)=O)C(c3ccc(F)cc3)C1CC2 (stereo not given)	MCF10A rereplic inconclusive
C=CC(=O)c1ccc(CCCCCC)cc1	none (no result: SW480 rereplic, A-T KAP1 phos, MCF10A rereplic, Integrin act MD)
CCOC(=O)c1c(-c2ccc(F)cc2)csc1NC(=O)C1CCCO1 (stereo not given)	none
CN(C)Cc1ccccc1Sc1cccc2ccccc12	SW480 rereplic inconclusive, MCF10A rereplic 13µM
CC1(C)CC(n2c(NCCO)nc3c(c2=O)C2(CCCC2)Cc2ccccc2-3)CCO1 (stereo not given)	none
CCN(CC)C1Oc2cc3c(cc2C(c2cc(OC)c(O)c(OC)c2)C1C)OCO3 (stereo not given)	SW480 rereplic inconclusive, MCF10A rereplic inconclusive (no result: A-T KAP1 phos, Mito fusion yeast)
COc1cc(/C=N/n2c(-c3ccc4c(c3)NC(=O)CO4)csc2=Nc2cccc(C)c2)ccc1O	SW480 rereplic inconclusive, MCF10A rereplic 23µM
CNc1cc(C)c(C#N)c2nc3ccccc3n12	SW480 rereplic inconclusive
CCN(CC)C(=O)C1=C(C)N(Cc2ccc(C(C)(C)C)cc2)C(=O)C(CC(=O)NCc2ccco2)C1 (stereo not given)	none (no result: SW480 rereplic, A-T KAP1 phos, MCF10A rereplic, Mito fusion yeast)
CC(C)N1CCC(=NNc2ccc(S(=O)(=O)N3CCOCC3)cc2[N+](=O)[O-])CC1	none
Cc1cc(C(=O)Nn2c(C3CCCCC3)nc3ccccc3c2=O)ccc1[N+](=O)[O-]	MCF10A rereplic inconclusive
CCN(CC(=O)Nc1ccccc1OC)CC(=O)Nc1ccccc1C(F)(F)F	SW480 rereplic inconclusive, MCF10A rereplic inconclusive
COc1ccc(Cl)cc1NC(=O)CC(=O)Nc1cc(Cl)ccc1OC	Integrin act MD 14µM
CCCc1cc(C(=O)Nc2ccccc2SC)no1	A-T KAP1 phos 39.8µM
Cc1cc(-n2c(C)c3c(C)nnc(C)c3c2C)ccc1N	SW480 rereplic inconclusive, MCF10A rereplic 21µM
N#Cc1c(-c2ccc(Cl)cc2)c(-c2ccc(Cl)cc2)nn(CCOC(=O)CCC(=O)O)c1=O	SW480 rereplic inconclusive, MCF10A rereplic 1.8µM (no result: A-T KAP1 phos, Mito fusion yeast)
O=C(Nc1ccc(Cl)c(Cl)c1)C1=Cc2ccccc2OC1	MCF10A rereplic 21µM (no result: A-T KAP1 phos)
COc1cc(C2NC(=O)NC(c3ccccc3)=C2C(C)=O)cc(Cl)c1OCC(=O)O (stereo not given)	none
O/N=C1/CCc2cccc3cccc1c23	none
O=C(Nc1ccc(F)cc1)N(CCCN1CCOCC1)Cc1cc2cc3c(cc2[nH]c1=O)OCCO3	A-T KAP1 phos 14µM
CCOC(=O)N1CCN(Cc2nc3cc([N+](=O)[O-])ccc3n2C)CC1	none
C/C(=N\NC(=O)CCCNc1cccc(C)c1)c1ccncc1	none
Cc1ccc2c(n1)sc1c(N)ncnc12	MCF10A rereplic inconclusive

Bioassay records (PubChem)
